Data from the antibiotic and cytotoxicity screens of Wong et al. (2023).
In all, about 39,000 compounds went through this assay and about 3,300 (8.5%) were called active. The entries come from a sample that favours actives as a whole.

The molecules below were run on HepG2 (assay: cytotoxicity call (relative viability < 0.9)). Details: 10 µM.

SMILES	cytotoxicity call
COC(=O)[C@@H](Cc1ccc(-n2cc(C(=O)NO)nn2)cc1)N1CC2=CC(=O)[C@@H](C3CC3)[C@@H]2[C@H]1[C@H](O)Cc1ccccc1	inactive
COc1ccc2c3c([nH]c2c1)[C@H](CO)N(C[C@]13CCN(CC1)CC1CCCCC1)C(=O)Nc1cccc(c1)F	active
OC[C@H]1CC[C@@H]2O[C@H](CCc3ccc(C#CCc4ccccc4)cc3)[C@@H](n3cc(-c4ccccc4)nn3)C[C@@H]2O1	inactive
CC(C)NC(=O)N(C)C[C@@H]1Oc2ccc(NC(=O)CCCN(C)C)cc2C(=O)N([C@@H](C)CO)C[C@@H]1C	inactive
C[C@H]1CN([C@@H](C)CO)C(=O)c2cc(NS(C)(=O)=O)ccc2O[C@H]1CN(C)C(=O)Nc1ccc(C(F)(F)F)cc1	active
CO[C@H]1CN(C(=O)c2ccnnc2)[C@H]2COC[C@@H]12	inactive
Cc1noc(C)c1NC(=O)N(C)C[C@H]1OCCCC[C@@H](C)Oc2ccc(NC(=O)CCC(F)(F)F)cc2C(=O)N([C@H](C)CO)C[C@H]1C	inactive
C[C@@H]1CN([C@H](C)CO)C(=O)c2cc(NC(=O)Nc3ccc(C(F)(F)F)cc3)ccc2O[C@H]1CN(C)C(=O)Nc1cccc2ccccc12	active
COc1ccc(S(=O)(=O)Nc2ccc3c(c2)CC(=O)N([C@H](C)CO)C[C@H](C)[C@H](CN(C)Cc2ccc(Oc4ccccc4)cc2)O3)cc1	active
Cc1noc(C)c1NC(=O)N(C)C[C@H]1OCCCC[C@H](C)Oc2ccc(NC(=O)NC3CCCCC3)cc2C(=O)N([C@@H](C)CO)C[C@@H]1C	inactive
C[C@H](CO)N1C[C@H](C)[C@H](CN(C)CC2CC2)Oc2ccc(NS(=O)(=O)c3ccc(F)cc3)cc2C1=O	inactive
C[C@H]1CN([C@@H](C)CO)C(=O)c2cc(NC(=O)Nc3ccc(C(F)(F)F)cc3)ccc2O[C@@H]1CN(C)CC1CCCCC1	inactive
O=c1c(O)c(-c2ccc(O)c(O)c2)oc2cc(O)cc(O)c12	inactive
Cc1ccc(S(=O)(=O)N(C)C[C@@H]2OCCCC[C@H](C)Oc3ccc(NS(=O)(=O)c4ccc(F)cc4)cc3C(=O)N([C@@H](C)CO)C[C@@H]2C)cc1	active
O=C(C[C@@H]1CC[C@H]2[C@@H](COC[C@@H](O)CN2S(=O)(=O)c2ccc(F)cc2)O1)NCc1ccc(Cl)c(Cl)c1	inactive
C=CCOC(=O)[C@H]1[C@@H]2C(=O)O[C@@H](c3ccccc3)[C@@H](c3ccccc3)N2[C@@H](c2ccc(OCCOC(=O)[C@@H]3C[C@@H]4C(=O)N[C@@H](CC(C)C)C(=O)N4[C@@H]3c3cccc(OCCO)c3)cc2)[C@]12C(=O)Nc1ccccc12	inactive
C[C@H](CO)N1C[C@H](C)[C@H](CN(C)C(=O)Nc2ccccc2)Oc2ccc(NS(=O)(=O)c3cn(C)cn3)cc2C1=O	active
C[C@@H]1CN([C@@H](C)CO)S(=O)(=O)c2ccc(C#Cc3ccc(F)cc3)cc2O[C@H]1CN(C)C(=O)CN(C)C	inactive
C[C@H](CO)N1C[C@H](C)[C@H](CN(C)Cc2cccc(C(F)(F)F)c2)Oc2ncc(-c3cccc(C(F)(F)F)c3)cc2C1=O	inactive
CC(C)NC(=O)Nc1ccc2c(c1)C(=O)N([C@H](C)CO)C[C@H](C)[C@H](CN(C)Cc1ccc(C(=O)Nc3ccccc3N)cc1)OCCCC[C@@H](C)O2	inactive
COc1ccc2c(-c3ccc(Cl)cc3)c(C)oc2c1	active
C[C@@H]1CN([C@@H](C)CO)C(=O)c2cccc(NC(=O)c3ccc(-c4nccs4)cc3)c2O[C@@H]1CN(C)Cc1ccc(Cl)c(Cl)c1	active
C[C@@H]1CCCCO[C@H](CN(C)S(C)(=O)=O)[C@@H](C)CN([C@H](C)CO)C(=O)c2cc(NC(=O)Nc3cccc4ccccc34)ccc2O1	inactive
C[C@@H]1CN([C@@H](C)CO)C(=O)c2cccc(NC(=O)C3CCCCC3)c2O[C@@H]1CN(C)Cc1ccc(C(=O)Nc2ccccc2N)cc1	active
COc1ccc(S(=O)(=O)N2C[C@@H](O)COC[C@H]3O[C@H](CC(=O)N[C@@H]4CCN(Cc5ccccc5)C4)CC[C@@H]32)cc1	inactive

SMILES	cytotoxicity call
CN1C(=O)c2cc(NC(=O)Nc3ccccc3F)ccc2OC[C@H]2O[C@@H](CC(=O)Nc3cccc(Cl)c3)CC[C@@H]21	active
COCCOC(=O)N1C(=O)[C@@]2(c3ccccc31)[C@H](C(=O)N1CCCCCCC1)[C@H]1C(=O)O[C@H](c3ccccc3)[C@H](c3ccccc3)N1[C@@H]2c1ccc(OCCO)cc1	inactive
CC(C)(O)C#Cc1cccc(-c2nc(C(=O)NCCCN3CCOCC3)cc3c2[C@@H](CCO)N(S(=O)C(C)(C)C)C3)c1 (some centres undefined)	inactive
C[C@H](CO)N1C[C@H](C)[C@@H](CN(C)Cc2ccc3c(c2)OCO3)OCCCC[C@H](C)Oc2ccc(NC(=O)c3ccccc3)cc2C1=O	inactive
C[C@H](CO)N1C[C@H](C)[C@H](CN(C)CC2CCCCC2)Oc2ccc(NC(=O)Nc3ccc(C(F)(F)F)cc3)cc2C1=O	active
C[C@@H]1CN([C@@H](C)CO)C(=O)c2cc(NC(=O)CCN3CCOCC3)ccc2O[C@H]1CN(C)C(=O)Nc1ccc2c(c1)OCO2	inactive
C[C@H]1CCCCO[C@@H](CN(C)Cc2ccc3c(c2)OCO3)[C@@H](C)CN([C@@H](C)CO)C(=O)c2cc(NS(=O)(=O)c3ccc(Cl)cc3)ccc2O1	inactive
Cc1ccc(-c2ccc3c(c2)O[C@@H](CN(C)C(=O)Nc2ccc(C(F)(F)F)cc2)[C@@H](C)CN([C@@H](C)CO)S3(=O)=O)cc1	inactive
Cc1noc(C)c1NC(=O)Nc1ccc2c(c1)CC(=O)N([C@@H](C)CO)C[C@@H](C)[C@H](CN(C)C(=O)Nc1ccc(C(F)(F)F)cc1)O2	inactive
COCC(=O)N1C[C@H](C)[C@H](OC)CN(C)C(=O)c2cc(NC(=O)c3ccc(OC)cc3)ccc2OC[C@@H]1C	inactive
C[C@@H]1CN([C@H](C)CO)C(=O)c2cccc(NC(=O)c3ccncc3)c2O[C@H]1CN(C)C(=O)Nc1ccc2c(c1)OCO2	inactive
COc1ccc(NC(=O)Nc2ccc3c(c2)C(=O)N([C@@H](C)CO)C[C@@H](C)[C@H](CN(C)C(=O)Nc2ccccc2)OCCCC[C@H](C)O3)cc1	inactive
O=C(N/N=C/[C@@H](O)[C@H](O)[C@H](O)CO)c1ccccc1O	inactive
C[C@@H]1CN([C@H](C)CO)C(=O)c2cc(NS(=O)(=O)c3ccc(Cl)cc3)ccc2O[C@@H](C)CCCCO[C@H]1CN(C)Cc1ccc2c(c1)OCO2	inactive
C[C@@H]1CCCCO[C@H](CN(C)Cc2ccc(C(F)(F)F)cc2)[C@H](C)CN([C@@H](C)CO)C(=O)c2cc(NC(=O)C3CCCCC3)ccc2O1	active
CN1C(=O)c2cc(NC(=O)c3ccc(F)c(F)c3)ccc2OC[C@H]2O[C@@H](CC(=O)N3CCOCC3)CC[C@@H]21	inactive
C[C@H](CO)N1C[C@H](C)[C@H](CN(C)C(=O)Nc2cccc3ccccc23)Oc2c(NC(=O)c3nc4ccccc4s3)cccc2C1=O	inactive
CCN1C(C)(C)CC(Oc2ccc(C(=O)Nc3ccc(NC(=O)Nc4cc(C(C)(C)C)on4)cc3)nc2)CC1(C)C	active
C[C@@H]1CN([C@H](C)CO)C(=O)c2cccc(NS(C)(=O)=O)c2O[C@H]1CN(C)C(=O)Nc1ccc(F)cc1	inactive
Cc1ccc(S(=O)(=O)Nc2ccc3c(c2)C(=O)N([C@@H](C)CO)C[C@@H](C)[C@@H](CN(C)Cc2ccc(Cl)c(Cl)c2)OCCCC[C@@H](C)O3)cc1	active
C[C@H](CO)N1C[C@H](C)[C@@H](CN(C)Cc2ccc(C(F)(F)F)cc2)Oc2ccc(NC(=O)C3CCCCC3)cc2CC1=O	inactive
CCNC(=O)[C@@H]1CCCN1C(=O)[C@H](CCCNC(=N)N)NC(=O)[C@H](CC(C)C)NC(=O)[C@@H](COC(C)(C)C)NC(=O)[C@H](Cc1ccc(O)cc1)NC(=O)[C@H](CO)NC(=O)[C@H](Cc1c[nH]c2ccccc12)NC(=O)[C@H](Cc1cnc[nH]1)NC(=O)[C@H]1CCC(=O)N1	inactive
COc1ccc(NC(=O)Nc2ccc3c(c2)CC(=O)N([C@@H](C)CO)C[C@H](C)[C@@H](CN(C)Cc2ccc(C(F)(F)F)cc2)O3)cc1	inactive
Cc1ccc(S(=O)(=O)N(C)C[C@H]2Oc3ccc(NS(C)(=O)=O)cc3C(=O)N([C@H](C)CO)C[C@@H]2C)cc1	inactive
CC(C)=CCC/C(C)=C/CC/C(C)=C/CC/C(C)=C/CO	inactive

SMILES	cytotoxicity call
COc1cc(C2c3cc4c(cc3C(OC3OC5COC(C)OC5C(O)C3O)C3COC(=O)C23)OCO4)cc(OC)c1O (centres undefined)	inactive
C[C@H]1CN([C@@H](C)CO)C(=O)c2cc(C#CC3CCCC3)cnc2O[C@@H]1CN(C)S(=O)(=O)c1cccc(F)c1	active
C[C@@H]1O[C@@H](OC[C@H]2O[C@@H](Oc3cc(O)c4c(c3)O[C@@H](c3ccc(O)cc3)CC4=O)[C@H](O)[C@@H](O)[C@@H]2O)[C@H](O)[C@H](O)[C@H]1O	inactive
Cc1ccc(S(=O)(=O)Nc2ccc3c(c2)C(=O)N([C@@H](C)CO)C[C@H](C)[C@@H](CN(C)Cc2ccc(Oc4ccccc4)cc2)O3)cc1	inactive
Cc1ncc(CO)c(CO)c1O	inactive
C[C@@H]1CN([C@H](C)CO)C(=O)c2cc(NC(=O)Nc3cccc4ccccc34)ccc2O[C@@H]1CN(C)Cc1ccc(-c2ccccc2)cc1	active
C[C@H](CO)N1C[C@H](C)[C@@H](CN(C)CC2CCCCC2)Oc2ccc(NC(=O)Nc3ccc(F)cc3)cc2C1=O	inactive
Cc1ccc(S(=O)(=O)Nc2ccc3c(c2)C(=O)N([C@H](C)CO)C[C@@H](C)[C@H](CN(C)Cc2ccc(C(F)(F)F)cc2)OCCCC[C@H](C)O3)cc1	active
O=C(NCCCO)c1cc2ccccc2oc1=O	inactive
C[C@H](CO)N1C[C@H](C)[C@H](CN(C)C(=O)Nc2ccc(C(F)(F)F)cc2)OCCCC[C@H](C)Oc2ccc(NC(=O)Nc3ccc(C(F)(F)F)cc3)cc2C1=O	inactive
C[C@@H]1CCCCO[C@H](CN(C)C(=O)c2ccccc2)[C@@H](C)CN([C@H](C)CO)C(=O)c2cc(NC(=O)Cc3ccccc3)ccc2O1	inactive
C[C@H]1CN([C@@H](C)CO)C(=O)Cc2cc(NC(=O)Cn3cnnn3)ccc2O[C@@H]1CN(C)Cc1ccccc1	inactive
COc1ccc(S(=O)(=O)Nc2ccc3c(c2)CC(=O)N([C@@H](C)CO)C[C@@H](C)[C@@H](CN(C)Cc2ccc(Oc4ccccc4)cc2)O3)cc1	inactive
C[C@H](CO)N1C[C@H](C)[C@H](CN(C)Cc2ccc(Oc3ccccc3)cc2)Oc2ccc(NC(=O)Cc3ccccc3)cc2C1=O	inactive
COc1ccc(S(=O)(=O)Nc2ccc3c(c2)C(=O)N([C@H](C)CO)C[C@H](C)[C@@H](CN(C)C(=O)Nc2c(C)noc2C)OCCCC[C@@H](C)O3)cc1	inactive
O=C1CC[C@@H](C(=O)N2CSC[C@H]2C(=O)O)N1	inactive
C[C@H](CO)N1C[C@H](C)[C@@H](CN(C)Cc2ccccc2)Oc2c(NC(=O)CCCCCC(=O)Nc3ccccc3N)cccc2C1=O	inactive
COc1ccc(CNC(=O)c2cc3c(c(-c4cccc(-c5cccc(C#N)c5)c4)n2)[C@@H](CCO)N([S@](=O)C(C)(C)C)C3)cc1	inactive
Cc1ccc(CSc2nnc(CCN)o2)cc1	active
C[C@@H]1CCCCO[C@@H](CN(C)C(=O)C2CCCCC2)[C@@H](C)CN([C@H](C)CO)C(=O)c2cc(NC(=O)Nc3ccc(C(F)(F)F)cc3)ccc2O1	inactive
O=C(C[C@@H]1CC=CCC[C@@H](Cc2ccc(F)cc2)C(=O)OC[C@@H](Cc2c[nH]c3ccccc23)NC1=O)N[C@H](CO)Cc1ccccc1	active
COc1cc2ccnc(CCCN)c2cc1OC	inactive
CN(C)C(=O)C[C@H]1CC[C@@H]2[C@H](COc3ccc(NS(=O)(=O)c4cccc(F)c4)cc3C(=O)N2C)O1	inactive
